# From the supplement of paper PMC11001985
# Compound: C#CCNC(=O)CCSSCCC(=O)NCCc1ccc(C=O)c(C=O)c1
# Experiment: lysine labeling ratio R10:1 (500 µM / 50 µM probe), SILAC-ABPP in living cells; higher = lower intrinsic lysine reactivity toward the probe, active = 2 or less
# Conditions: HeLa; probe concentrations 500 vs 50 µM
# Summary of the method: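 An alkyne-tagged lysine probe with a disulfide linker labelled living HeLa cells in PBS at room temperature at either 50 µM or 500 µM, using SILAC light and heavy cells in forward and reverse label swaps. Lysates were mixed, clicked to biotin-azide, trypsin-digested, enriched on neutravidin, DTT-released, alkylated and measured by LC-MS/MS on a TIMS-TOF Pro. Each lysine's R is the filtered median high-probe/low-probe MS1 peptide ratio, combined as the median over forward and reverse replicates, with 20 as the upper limit.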
# UniProt Q15149, sequence (Q15149 whole entry): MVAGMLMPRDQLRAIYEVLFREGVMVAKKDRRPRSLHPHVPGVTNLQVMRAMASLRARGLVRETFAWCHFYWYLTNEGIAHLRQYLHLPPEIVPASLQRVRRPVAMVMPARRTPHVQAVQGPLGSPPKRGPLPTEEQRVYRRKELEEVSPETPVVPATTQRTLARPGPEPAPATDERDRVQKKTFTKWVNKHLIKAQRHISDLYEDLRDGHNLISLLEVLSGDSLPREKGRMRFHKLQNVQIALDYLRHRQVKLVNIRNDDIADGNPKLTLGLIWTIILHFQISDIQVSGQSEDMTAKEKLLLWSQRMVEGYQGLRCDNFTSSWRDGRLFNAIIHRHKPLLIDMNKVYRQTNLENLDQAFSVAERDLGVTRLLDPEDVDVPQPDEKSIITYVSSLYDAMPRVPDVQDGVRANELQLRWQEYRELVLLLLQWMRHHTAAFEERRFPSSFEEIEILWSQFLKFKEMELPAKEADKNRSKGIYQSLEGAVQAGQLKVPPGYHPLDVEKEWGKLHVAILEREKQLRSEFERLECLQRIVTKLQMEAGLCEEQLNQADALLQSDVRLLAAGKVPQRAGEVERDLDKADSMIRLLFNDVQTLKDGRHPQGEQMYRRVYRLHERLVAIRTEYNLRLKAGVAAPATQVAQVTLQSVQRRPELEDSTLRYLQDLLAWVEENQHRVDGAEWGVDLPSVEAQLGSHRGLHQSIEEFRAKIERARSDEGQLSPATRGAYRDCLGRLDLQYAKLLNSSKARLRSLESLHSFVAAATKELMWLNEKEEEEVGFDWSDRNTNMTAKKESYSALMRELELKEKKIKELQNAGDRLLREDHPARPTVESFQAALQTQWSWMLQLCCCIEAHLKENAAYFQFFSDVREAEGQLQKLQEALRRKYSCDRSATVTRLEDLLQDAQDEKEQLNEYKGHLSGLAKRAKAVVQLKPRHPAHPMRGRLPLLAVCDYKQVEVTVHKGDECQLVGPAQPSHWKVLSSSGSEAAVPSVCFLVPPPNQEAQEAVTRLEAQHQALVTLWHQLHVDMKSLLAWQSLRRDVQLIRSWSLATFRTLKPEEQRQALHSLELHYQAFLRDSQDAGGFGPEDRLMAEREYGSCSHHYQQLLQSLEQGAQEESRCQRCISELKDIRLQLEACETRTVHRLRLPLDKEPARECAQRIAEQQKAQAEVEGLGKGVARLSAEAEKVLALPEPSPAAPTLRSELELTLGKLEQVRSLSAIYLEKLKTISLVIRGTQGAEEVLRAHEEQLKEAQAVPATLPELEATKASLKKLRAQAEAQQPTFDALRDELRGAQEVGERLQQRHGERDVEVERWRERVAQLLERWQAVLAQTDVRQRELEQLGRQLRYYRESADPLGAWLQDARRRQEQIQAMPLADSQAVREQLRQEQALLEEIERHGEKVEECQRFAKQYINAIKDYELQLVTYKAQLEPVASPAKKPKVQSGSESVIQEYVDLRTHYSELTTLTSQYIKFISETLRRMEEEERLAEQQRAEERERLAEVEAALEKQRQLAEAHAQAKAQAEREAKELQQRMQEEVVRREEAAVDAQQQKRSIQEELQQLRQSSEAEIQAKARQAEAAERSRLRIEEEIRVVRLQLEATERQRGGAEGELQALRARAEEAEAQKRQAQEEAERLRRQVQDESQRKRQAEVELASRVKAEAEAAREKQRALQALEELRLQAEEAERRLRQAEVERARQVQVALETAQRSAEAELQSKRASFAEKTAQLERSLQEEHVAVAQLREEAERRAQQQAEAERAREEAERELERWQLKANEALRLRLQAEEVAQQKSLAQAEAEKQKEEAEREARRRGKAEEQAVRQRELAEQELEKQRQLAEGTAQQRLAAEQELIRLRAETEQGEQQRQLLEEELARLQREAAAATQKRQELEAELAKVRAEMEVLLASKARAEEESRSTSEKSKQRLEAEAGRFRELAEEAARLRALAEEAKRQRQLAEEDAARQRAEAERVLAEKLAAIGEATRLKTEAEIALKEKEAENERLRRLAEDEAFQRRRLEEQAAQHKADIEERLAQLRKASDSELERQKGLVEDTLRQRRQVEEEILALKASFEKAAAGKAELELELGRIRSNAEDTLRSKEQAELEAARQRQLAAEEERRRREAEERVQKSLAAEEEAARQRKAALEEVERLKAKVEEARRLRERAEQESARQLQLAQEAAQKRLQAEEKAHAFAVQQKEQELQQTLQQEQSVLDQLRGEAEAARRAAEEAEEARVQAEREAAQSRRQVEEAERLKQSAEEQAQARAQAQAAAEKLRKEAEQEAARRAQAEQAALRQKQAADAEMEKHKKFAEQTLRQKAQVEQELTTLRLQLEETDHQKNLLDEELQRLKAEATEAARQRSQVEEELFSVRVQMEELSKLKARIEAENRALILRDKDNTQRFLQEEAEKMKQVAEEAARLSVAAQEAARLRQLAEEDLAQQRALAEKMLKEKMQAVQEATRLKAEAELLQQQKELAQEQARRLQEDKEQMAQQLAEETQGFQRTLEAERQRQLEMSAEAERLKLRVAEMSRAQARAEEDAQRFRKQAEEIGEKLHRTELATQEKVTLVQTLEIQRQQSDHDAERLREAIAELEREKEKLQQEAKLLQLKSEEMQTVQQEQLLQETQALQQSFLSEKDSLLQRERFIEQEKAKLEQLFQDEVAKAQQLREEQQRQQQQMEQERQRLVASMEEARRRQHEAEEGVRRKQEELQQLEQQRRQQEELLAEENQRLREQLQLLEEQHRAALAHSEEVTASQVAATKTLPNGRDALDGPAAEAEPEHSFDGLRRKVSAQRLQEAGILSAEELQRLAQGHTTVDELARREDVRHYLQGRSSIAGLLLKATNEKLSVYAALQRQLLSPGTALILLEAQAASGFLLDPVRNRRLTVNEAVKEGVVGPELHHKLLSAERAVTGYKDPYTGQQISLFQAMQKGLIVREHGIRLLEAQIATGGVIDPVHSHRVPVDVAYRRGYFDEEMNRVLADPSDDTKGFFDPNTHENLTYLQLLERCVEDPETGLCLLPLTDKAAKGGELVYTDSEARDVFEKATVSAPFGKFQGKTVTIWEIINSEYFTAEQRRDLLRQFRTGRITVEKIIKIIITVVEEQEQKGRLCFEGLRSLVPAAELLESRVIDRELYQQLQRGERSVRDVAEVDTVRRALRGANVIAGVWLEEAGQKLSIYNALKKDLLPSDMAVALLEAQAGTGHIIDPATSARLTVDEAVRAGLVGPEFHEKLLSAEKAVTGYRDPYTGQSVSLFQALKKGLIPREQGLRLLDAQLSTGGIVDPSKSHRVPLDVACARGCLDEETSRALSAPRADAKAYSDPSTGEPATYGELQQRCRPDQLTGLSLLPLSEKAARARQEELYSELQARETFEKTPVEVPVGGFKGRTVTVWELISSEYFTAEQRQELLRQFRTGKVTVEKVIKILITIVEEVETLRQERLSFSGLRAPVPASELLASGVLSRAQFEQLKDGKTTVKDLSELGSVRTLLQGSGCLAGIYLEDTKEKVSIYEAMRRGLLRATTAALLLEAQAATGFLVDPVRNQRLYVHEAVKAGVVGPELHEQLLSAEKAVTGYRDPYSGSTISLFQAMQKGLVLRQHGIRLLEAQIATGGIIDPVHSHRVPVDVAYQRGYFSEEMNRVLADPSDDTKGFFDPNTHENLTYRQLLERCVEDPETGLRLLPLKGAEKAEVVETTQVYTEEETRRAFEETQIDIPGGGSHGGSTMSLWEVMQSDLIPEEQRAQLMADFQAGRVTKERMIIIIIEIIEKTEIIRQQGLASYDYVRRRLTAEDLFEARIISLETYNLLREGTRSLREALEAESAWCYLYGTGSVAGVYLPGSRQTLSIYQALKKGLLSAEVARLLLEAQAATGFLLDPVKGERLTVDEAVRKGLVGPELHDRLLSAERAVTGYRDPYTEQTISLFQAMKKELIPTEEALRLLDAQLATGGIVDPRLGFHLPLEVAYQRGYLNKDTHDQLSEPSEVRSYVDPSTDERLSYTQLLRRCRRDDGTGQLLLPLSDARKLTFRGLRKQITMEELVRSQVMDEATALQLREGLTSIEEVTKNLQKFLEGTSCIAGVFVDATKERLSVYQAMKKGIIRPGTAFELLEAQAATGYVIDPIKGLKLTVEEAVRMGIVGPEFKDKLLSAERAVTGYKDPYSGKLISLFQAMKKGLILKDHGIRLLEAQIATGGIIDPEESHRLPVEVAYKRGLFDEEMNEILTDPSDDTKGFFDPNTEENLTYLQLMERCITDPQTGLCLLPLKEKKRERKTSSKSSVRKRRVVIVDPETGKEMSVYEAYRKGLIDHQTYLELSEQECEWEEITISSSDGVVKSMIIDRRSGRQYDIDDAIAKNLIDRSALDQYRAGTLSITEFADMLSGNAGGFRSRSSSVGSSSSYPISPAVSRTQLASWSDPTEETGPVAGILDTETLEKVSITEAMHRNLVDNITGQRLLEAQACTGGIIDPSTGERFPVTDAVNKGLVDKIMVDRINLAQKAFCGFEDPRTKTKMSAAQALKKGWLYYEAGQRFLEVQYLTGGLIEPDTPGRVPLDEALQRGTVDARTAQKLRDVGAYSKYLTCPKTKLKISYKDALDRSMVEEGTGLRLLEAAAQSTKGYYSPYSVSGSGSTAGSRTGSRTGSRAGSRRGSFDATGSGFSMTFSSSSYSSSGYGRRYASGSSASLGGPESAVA
# UniProt P05783, sequence (P05783 whole entry): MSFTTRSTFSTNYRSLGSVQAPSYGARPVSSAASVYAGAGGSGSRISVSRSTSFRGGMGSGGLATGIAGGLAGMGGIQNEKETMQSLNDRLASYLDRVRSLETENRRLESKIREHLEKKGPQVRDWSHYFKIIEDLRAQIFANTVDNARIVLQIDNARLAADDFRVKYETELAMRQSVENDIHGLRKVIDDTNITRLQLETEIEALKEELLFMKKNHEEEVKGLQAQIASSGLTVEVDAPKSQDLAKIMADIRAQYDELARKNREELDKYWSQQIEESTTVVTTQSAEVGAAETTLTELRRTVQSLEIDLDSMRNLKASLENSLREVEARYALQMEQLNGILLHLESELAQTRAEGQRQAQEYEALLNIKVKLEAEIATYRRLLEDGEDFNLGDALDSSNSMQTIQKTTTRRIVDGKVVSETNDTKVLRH
row,Target,lysine labeling ratio R10:1
1,RPL4 (lysine site: K106) (UniProt P36578),2.43 (inactive)
2,UniProt Q15149 (lysine site: K581),3.7 (inactive)
3,VCL (lysine site: K453) (UniProt P18206),3.28 (inactive)
4,YWHAQ (lysine site: K85) (UniProt P27348),4.79 (inactive)
5,ROBO1 (lysine site: K516) (UniProt Q9Y6N7),4.56 (inactive)
6,UniProt Q9NYQ6 (lysine site: K2118),2.31 (inactive)
7,NOTCH1 (lysine site: K185) (UniProt P46531),1.8 (active)
8,KRT18 (lysine site: K119) (UniProt P05783),6.22 (inactive)
9,UniProt Q86V81 (lysine site: K134),4.23 (inactive)
10,CDH2 (lysine site: K699) (UniProt P19022),10.6 (inactive)
11,PLXND1 (lysine site: K1182) (UniProt Q9Y4D7),0.824 (active)
12,KRT18 (lysine site: K417) (UniProt P05783),10.9 (inactive)
13,MTHFD2 (lysine site: K50) (UniProt P13995),3.56 (inactive)
14,ITGAV (lysine site: K533) (UniProt P06756),1.58 (active)
15,ACTN1 (lysine site: K492) (UniProt P12814),0.906 (active)
16,HNRNPL (lysine site: K538) (UniProt P14866),1.29 (active)
17,LRP1 (lysine site: K646) (UniProt Q07954),1.92 (active)
18,UniProt Q15149 (lysine site: K1718),4.36 (inactive)
19,KPNB1 (lysine site: K376) (UniProt Q14974),2.54 (inactive)
20,ACTN4 (lysine site: K632) (UniProt O43707),4.35 (inactive)

row,Target,lysine labeling ratio R10:1
1,GNG12 (lysine site: K34) (UniProt Q9UBI6),2.84 (inactive)
2,TPI1 (lysine site: K194) (UniProt P60174),1.22 (active)
3,UniProt P60842 (lysine site: K309),1.73 (active)
4,UniProt P83881 (lysine site: K38),1.61 (active)
5,RPS19 (lysine site: K97) (UniProt P39019),1.48 (active)
6,HSP90B1 (lysine site: K633) (UniProt P14625),3.03 (inactive)
7,UniProt Q15149 (lysine site: K300),2.94 (inactive)
8,SPTAN1 (lysine site: K1750) (UniProt Q13813),2.19 (inactive)
9,UniProt P26639 (lysine site: K213),0.782 (active)
10,ACSL3 (lysine site: K397) (UniProt O95573),3.08 (inactive)
11,TLN1 (lysine site: K687) (UniProt Q9Y490),3.61 (inactive)
12,PLS3 (lysine site: K91) (UniProt P13797),2.1 (inactive)
13,FRAS1 (lysine site: K2396) (UniProt Q86XX4),1.59 (active)
14,UniProt Q8WXI7 (lysine site: K13072),11.1 (inactive)
15,SMOC1 (lysine site: K53) (UniProt Q9H4F8),2.22 (inactive)
16,ENAH (lysine site: K574) (UniProt Q8N8S7),5.16 (inactive)
17,ORMDL3 (lysine site: K79) (UniProt Q8N138),5.16 (inactive)
18,SDC2 (lysine site: K134) (UniProt P34741),3.52 (inactive)
19,CHCHD3 (lysine site: K89) (UniProt Q9NX63),0.99 (active)
20,RPS19 (lysine site: K115) (UniProt P39019),1.86 (active)
